# Assay outcomes: PubChem BioAssay, National Center for Advancing Translational Sciences (NCATS)
# Gal4-VP16 FLuc: VP16 counterscreen qHTS for inhibitors of ROR gamma transcriptional activity. AID 2546, 2010. Drosophila S2 Gal4-VP16 UAS-luciferase, luminescence, 20 h. hit rate 3.5% among 310,000. Potency, µM (series often up to 53.6 µM), for inactives: top-dose activity, negative = inhibition, actives largely listed as inhibitors;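 also: Gal4-VP16 expression switched on by copper sulfate through the metallothionein promoter; % is scaled to controls: 0 for no effect and ±100 for the full control effect; nearly all actives have a fitted effect of over 50% in size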
# HepG2 viability: qHTS for Inhibitors of TGF-b: Cytotox Counterscreen; hit rate 0.76% among 410,000; Potency, µM (doses to about 46.1 µM), for inactives: at the top dose activity change, negative = cytotoxicity, most hits filed as cytotoxic; HepG2 CAGA-GFP viability, ATP luminescence, 18 h
#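 HepG2 CAGA-GFP cells (1000/well, DMEM with 1% FBS) received compound, then TGF-beta at 500 pg/mL final, and were incubated 18 hours at 37 degrees C. Viability was read by CellTiter-Glo luminescence. Media-only wells were set as complete cell-killing and DMSO as no toxicity.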
# ATXN viability: Viability Counterscreen for Primary qHTS for Inhibitors of ATXN expression | AID 651635, 2014 | S2 cells (HEK-293 line with an ATXN2-luciferase reporter) viability, CellTiter-Fluor protease fluorescence, 24 h | Potency, µM (series often up to 56.7 µM), hits mostly cytotoxic | hit rate 0.49% among 400,000; also: nearly all actives have a fitted effect of over 40% in size
# ATXN2 expr inh: Primary qHTS for Inhibitors of ATXN expression; HEK-293 ATXN2-luciferase reporter, luminescence, 24 h; Potency, µM (highest dose often 57 µM), for inactives: at the highest dose activity change, negative = inhibition, usual class: inhibitors; hit rate 0.72% among 360,000; AID 1745845, 2022; also: % is scaled to controls: 0 for no effect and ±100 for the full control effect; nearly all actives have a fitted effect of over 55% in size
#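 ATXN2-luciferase reporter cells (luciferase flanked by upstream and downstream ATXN2 gene portions) were treated 24 h at 37 °C with compounds at up to 57 uM. SteadyGlo luminescence gave expression; GF-AFC fluorescence gave viability.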
# RORgamma inh: qHTS for inhibitors of ROR gamma transcriptional activity | Nuclear receptor ROR-gamma (Mus musculus), P51450 | hit rate 5.4% among 310,000 | AID 2551, 2010 | Potency, µM (doses to about 53.6 µM), for inactives: at the top dose activity change, negative = inhibition, usual class: inhibitors | Drosophila S2 Gal4-RORgamma UAS-luciferase reporter, 20 h; also: % is scaled to controls: 0 for no effect and ±100 for the full control effect; nearly all actives have a fitted effect of over 60% in size
# Target sequence (P51450 whole entry, looked up, the tested form may be a part): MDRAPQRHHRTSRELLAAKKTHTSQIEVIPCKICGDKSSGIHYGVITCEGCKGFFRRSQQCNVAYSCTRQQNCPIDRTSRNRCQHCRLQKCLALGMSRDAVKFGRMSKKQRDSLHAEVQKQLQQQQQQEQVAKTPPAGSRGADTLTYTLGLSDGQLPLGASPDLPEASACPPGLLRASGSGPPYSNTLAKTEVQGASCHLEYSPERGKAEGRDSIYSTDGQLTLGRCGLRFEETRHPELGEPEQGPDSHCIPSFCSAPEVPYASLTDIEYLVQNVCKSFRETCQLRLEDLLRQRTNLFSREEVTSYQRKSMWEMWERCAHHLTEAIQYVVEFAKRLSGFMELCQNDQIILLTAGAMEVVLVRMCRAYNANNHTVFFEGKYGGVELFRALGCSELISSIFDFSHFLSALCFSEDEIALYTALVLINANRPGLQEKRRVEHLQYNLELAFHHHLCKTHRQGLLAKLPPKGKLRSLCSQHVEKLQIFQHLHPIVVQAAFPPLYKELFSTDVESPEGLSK
#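 Luminescence from a UAS-regulated Photinus luciferase reporter in stably transfected Drosophila Schneider cells is measured; decreased signal marks ROR gamma inhibition. Fusion expression is induced by 700 uM copper sulfate for 20 hr.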
# TGFb SMAD3 inh: qHTS for Inhibitors of TGF-b | HepG2 CAGA-GFP TGF-b/SMAD3 reporter, GFP fluorescence, 18 h; TGF-beta stimulated, 500 pg/mL final | Potency, µM (top dose mostly 46.1 µM), without a hit: top-dose activity, negative = inhibition, actives largely listed as inhibitors | hit rate 1.2% among 410,000; also: % is scaled to controls: 0 for no effect and ±100 for the full control effect; nearly all actives have a fitted effect of over 65% in size
#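 Using HEPG2 CAGA-GFP reporter cells at 1000 cells/well, we pinned test compounds, stimulated with recombinant TGF-beta (500 pg/mL final) and measured total well GFP after 18 h.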
# * marks the source's active call; other numbers are inactive results; i = inactive; ? = inconclusive; nt = no result given. This is a sample that favours compounds with a hit; in the whole collection about 6.3% have one here. Calls follow the shape of the dose curve; as a rule, active = well fitted curve in the direction sought with a large enough effect; inconclusive = small, poorly fitted or top-dose-only effect, or another doubt; inactive = no such curve, though single readings can be large; an effect the other way counts as inactive or inconclusive. Potency is read from the fitted curve at half-maximal effect.
SMILES,Gal4-VP16 FLuc,HepG2 viability,ATXN viability,ATXN2 expr inh,RORgamma inh,TGFb SMAD3 inh
COc1ccc(NC(=O)C(=O)NCC(c2ccco2)N2CCc3ccccc3C2)cc1OC (configuration not stated),nt,-23.3%,i,-4.3%,nt,2.51µM*
COC(=O)C[C@H]1c2ccccc2S(=O)(=O)N1c1cccc(OC)c1,nt,-2.1%,?,5.7%,nt,4.0%
COc1cccc(OC)c1C(=O)Nc1nnc(C)s1,nt,-1.3%,i,9.9%,nt,7.6%
COCCCNc1cc(C)nc2ccccc12,3.2%,-19.0%,i,3.2%,-13.7%,-5.6%
O=C(NCc1cccc(F)c1)Nc1nnc([C@H]2C[C@H](O)[C@@H](CO)O2)s1,nt,4.4%,i,2.9%,nt,-4.5%
CC1CC(C)(C)NC(=S)N1CCCC(=O)Nc1ccc(Br)cc1 (configuration not stated),?,-23.8%,i,-3.9%,3.98µM*,-8.4%
COc1ccc(-c2nc(SCC(=O)NC3CCCC3)c(-c3ccc(F)cc3)[nH]2)cc1,nt,-34.8%,nt,nt,nt,11.2µM*
CCOc1ccc2nc(SC3CC(=O)N(c4ccc(C)cc4)C3=O)sc2c1 (configuration not stated),-17.8%,-28.9%,i,39.5%,-0.2%,3.1%
CCOC(=O)c1ccc(N2CC3=C(C2=O)C(c2ccc(OC)cc2)NC(=O)N3C)cc1 (configuration not stated),nt,-2.8%,i,11.4%,nt,12.7%
Cc1ccc(-c2nnc3ccc(SCC(=O)OCc4ccccc4)nn23)cc1,nt,-6.7%,nt,nt,nt,-2.3%
COc1ccc(-c2[nH]ncc2CN2CCCC(C(=O)c3ccc(OC)cc3OC)C2)cc1 (configuration not stated),-2.8%,-0.1%,i,nt,-3.2%,-3.1%
COc1ccc(OC)c(CNC(=O)C2CCCCN2S(=O)(=O)c2ccc(F)cc2)c1 (configuration not stated),nt,-15.8%,i,-0.9%,nt,7.94µM*
COc1cc2c(cc1OC)C(c1ccc(-c3ccccc3Cl)o1)=NCC2,11.2µM*,-113.0%,nt,35.5µM*,11.2µM*,?
Cc1ccc2nc(N/N=C/c3ccccc3F)nc(-c3ccccc3)c2c1,11.2µM*,3.6%,i,-17.4%,?,3.2%
Cn1cc(C(=O)O)c(-c2ccc3c(c2)OCCCO3)n1,1.2%,-7.6%,i,1.6%,2.3%,4.9%
O=C(/C=C/Nc1ccc(F)cc1)c1ccc(Br)cc1,?,-12.0%,i,nt,5.0%,1.1%
O=C(CCC1CCCCC1)NCCN1C2=NC[C@@H](Cc3ccccc3)N2C[C@H]1Cc1ccc(O)cc1,8.91µM*,-62.1%,?,?,10µM*,?
CN(c1ccccc1)S(=O)(=O)c1cccc(NC(=O)CSc2n[nH]c(N)n2)c1,7.08µM*,4.0%,i,-11.5%,?,-1.3%
COc1ccc(C2CC(c3ccccc3)=NN2c2ccc(C(N)=O)cc2)cc1 (configuration not stated),-4.0%,-58.2%,nt,-23.0%,41.6%,15.8µM*
CCC(Sc1nc2ncccc2o1)C(=O)Nc1cccc(C)c1 (configuration not stated),nt,-5.4%,nt,nt,nt,nt
CC(=O)/C=C/n1c(=S)oc2ccccc21,3.16µM*,15.8µM*,nt,?,2.82µM*,6.31µM*
Cc1ccc(/C=C2\SC(=S)N(CCCC(=O)Nc3cccnc3)C2=O)cc1,2.24µM*,-1.0%,?,3.55µM*,6.31µM*,-17.0%
CCCCSCCCNC(=O)CN1C(=O)COc2ccc(S(=O)(=O)N3CCC(C)CC3)cc21,nt,-29.4%,i,-2.9%,nt,20.4%
COCCNC(=O)C1(C)CCN(C(=O)c2cc(C)nn2C(C)(C)C)C1 (configuration not stated),nt,-2.4%,i,11.5%,nt,12.4%
Cc1ccc(-c2n[nH]c(=S)c3ccccc23)cc1,2.3%,-1.4%,i,nt,30.6%,-14.9%
SMILES,Gal4-VP16 FLuc,HepG2 viability,ATXN viability,ATXN2 expr inh,RORgamma inh,TGFb SMAD3 inh
OC1(c2ccc3c(c2)CN(Cc2ccco2)CCO3)CCN(c2ccccc2F)CC1,nt,nt,i,nt,nt,nt
CCc1ccc(C(O)c2ncc(-c3ccc(Cl)cc3)[nH]2)cc1 (configuration not stated),nt,-41.4%,i,7.8%,nt,-1.0%
COc1ccccc1NS(=O)(=O)c1cc(NC(=O)C(C)C)ccc1N1CCCCC1,4.3%,-5.7%,i,-15.3%,-24.5%,-1.0%
O=C(N/N=C/c1cn(-c2ccccc2)nc1-c1cccnc1)c1cccnc1,?,10.3%,i,-7.2%,14.1µM*,6.8%
CCCCNC(=S)NCc1ccc2[nH]c(C)cc2c1,?,-32.2%,i,-10.0%,10µM*,-21.8%
CCOc1ccc(NC(=O)Cn2sc3nc(C)cc(C)c3c2=O)cc1,11.2µM*,-53.6%,i,-14.4%,?,11.2µM*
CC(C)(C)NC(=O)[C@@H]1C[C@@H]2CCCC[C@@H]2CN1C[C@@H](O)[C@H](Cc1ccccc1)NC(=O)[C@H](CC(N)=O)NC(=O)c1ccc2ccccc2n1,-12.4%,-42.6%,31.6µM*,?,7.2%,?
O=C1C(=O)N(C2CCN(C(=O)c3ccc(F)cc3)CC2)CCN1Cc1ccc(F)cc1,nt,6.2%,i,4.8%,nt,5.3%
COc1ccccc1NC(=O)Nc1nc(C(N)CCc2ccccc2)cs1 (configuration not stated),nt,10µM*,?,?,nt,11.2µM*
Cc1ccc(OCc2ccc(C(=O)Nc3nc4ccccc4n3Cc3ccccc3)o2)c([N+](=O)[O-])c1,0.316µM*,-10.4%,i,-8.0%,?,1.4%
O=C(CC1CC2CCC1C2)Nc1nc(-c2ccccn2)cs1 (configuration not stated),12.6µM*,-23.1%,?,-23.8%,3.16µM*,-28.7%
NNC(=S)NCc1cccnc1,?,4.1%,i,0.5%,8.91µM*,23.5%
COc1ccccc1CNC(=O)c1ccc2c(=O)n(CC3CCCO3)c(=S)[nH]c2c1 (configuration not stated),-23.2%,-12.0%,i,-14.8%,-39.2%,-12.9%
S=c1[nH]nc(CCc2ccccc2)n1-c1ccccc1,11.2µM*,5.1%,i,-0.8%,5.62µM*,2.8%
Cc1ccc(-n2c(SCC(=O)NCc3ccccc3)nc3n[nH]c(C)c3c2=N)cc1Cl,nt,-46.1%,i,-12.1%,nt,?
CC(C)(C)c1ccc(NC(=O)c2cc(C3CCCN(S(=O)(=O)c4cccc5cccnc45)C3)on2)cc1 (configuration not stated),nt,-37.0%,i,-21.0%,nt,-21.7%
